Each structure is given as a SMILES string. Inconclusive results are not listed. Calls of active or inactive are those of the source. Calls follow the shape of the dose curve; as a rule, active = well fitted inhibition curve with a large enough effect; inconclusive = small, poorly fitted or top-dose-only effect; inactive = flat fitted curve, though single readings scatter.

Common to all, as to assay: qHTS profiling for inhibitors of Plasmodium falciparum proliferation (AID 504749); also: nearly all actives have a fitted effect of over 60% in size
Holding throughout (settings): P. falciparum in erythrocytes, SYBR Green DNA, 72 h; series mostly up to 28.7 µM
In general terms: In qHTS, concentration-response curves come from the screen itself.

The test system of one assay is CP266. A digest of the protocol:
(§1)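 Fluorescence of SYBR Green-bound parasite DNA, read at 485/535 nm, served as the growth measure. Infected erythrocytes were cultured with compound 72 h; artemisinin (0.29 uM) and DMSO wells defined the normalization range.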

Another assay has as its system CP262. In short, it runs like this: as §1
The test system of a further assay is CP265. In short, it runs like this: as §1
Another assay deals with CP238. In short, it runs like this: as §1
A further assay concerns CP250. A digest of the protocol: as §1
The next assay relates to CP252. In short, it runs like this:
as §1

The next assay has as its system CP256. In short, it runs like this: as §1
The next assay deals with CP260. A digest of the protocol:
as §1

The test system of a further assay is CP247. A digest of the protocol: as §1
Another assay has as its system CP237. A digest of the protocol: as §1
Potency is read from the fitted curve at half-maximal effect.

With `CC(C)[N+](C)(CCOC(=O)C1c2ccccc2Oc2ccccc21)C(C)C`, the Potency entry in the assay with CP266 was “inactive”.

Regarding `CN(C)CCCN1c2ccccc2Sc2ccccc21`, the Potency entry in the assay on CP262 and with CP266 was “inactive” each time. Further, the Potency in the assay on CP265 is 2.82 µM (active).

For `CN(C)CCOC(=O)COc1ccc(Cl)cc1`, the Potency entry with CP238, in the assay on CP250, in the assay on CP252, in the assay with CP256, with CP260 and in the assay on CP262 was “inactive” throughout. For the same molecule, the Potency entry in the assay with CP265 is “inactive”.

`CN(C)C/C=C(/c1ccc(Br)cc1)c1cccnc1`: the Potency entry in the assay with CP238, in the assay on CP247, with CP250, in the assay on CP252, with CP256 and in the assay with CP260 was “inactive” in each case. Besides, the Potency entry in the assay with CP262, in the assay with CP265 and with CP266 was “inactive” each time.

Consider `COCCOC(=O)C1=C(C)NC(C)=C(C(=O)OC(C)C)C1c1cccc([N+](=O)[O-])c1` (configuration not stated), for which the Potency result with CP250, in the assay on CP256, in the assay with CP262 and in the assay with CP266 was “inactive” in each case.

As for `CN(C)CCN(Cc1cccs1)c1ccccn1`, the Potency was 2 µM (active) in the assay on CP237, 11.2 µM (active) with CP238 and 10 µM (active) with CP265. The Potency entry in the assay with CP262 was “inactive”.

Regarding `Cc1ccc(Cl)c(Nc2ccccc2C(=O)O)c1Cl`, the Potency result in the assay with CP238, with CP247, in the assay on CP250, with CP252, with CP256 and in the assay on CP262 was “inactive” in each case. Moreover, the Potency result with CP265 and in the assay on CP266 was “inactive” throughout.

For `CN(C)C(=O)Oc1ccc[n+](C)c1`, the Potency entry in the assay on CP237, in the assay with CP238, in the assay on CP250, in the assay on CP252, in the assay on CP256 and in the assay with CP260 was “inactive” each time. Further, the Potency result in the assay on CP262, with CP265 and with CP266 was “inactive” each time.

Consider `NC(N)=NC(=O)Cc1c(Cl)cccc1Cl`, for which the Potency entry in the assay on CP238 and in the assay on CP266 was “inactive” each time. In addition, the Potency with CP250 was 7.08 µM (active); in the assay with CP256 it was 12.6 µM (active); in the assay on CP260 it was 10 µM (active); in the assay with CP262, 4.26 µM (active).

For the molecule `OCCN1CCN(CC/C=C2/c3ccccc3Sc3ccc(C(F)(F)F)cc32)CC1`, the Potency in the assay on CP237 was 10 µM (active); in the assay with CP247, 8.91 µM (active); with CP250 it was 12.6 µM (active); in the assay with CP252 it was 7.94 µM (active); in the assay on CP256 it was 3.98 µM (active); in the assay with CP260, 12.6 µM (active). Further, the Potency in the assay with CP262 was 6.01 µM (active).

As to `CCCCCCCC/C=C\CCCCCCCC(=O)NCc1ccc(O)c(OC)c1`, the values for the Potency with CP247, with CP256 and with CP265 were 7.08 µM (active), 11.2 µM (active) and 10 µM (active), respectively. Further, the Potency result in the assay with CP262 and in the assay with CP266 was “inactive” throughout.

Consider `NC(=Nc1ccccc1)Nc1ccccc1`, for which the Potency result with CP238, in the assay with CP247, in the assay with CP250, with CP252, in the assay on CP256 and in the assay on CP260 was “inactive” each time. Besides, the Potency result in the assay with CP262, in the assay on CP265 and in the assay with CP266 was “inactive” each time.

As for `CC1=C(C)C(=O)C(CCCCC#CCCCC#CCO)=C(C)C1=O`, the Potency in the assay with CP265 is 10 µM (active).

`COC(=O)[C@H]1[C@H]2C[C@@H]3c4[nH]c5cc(OC)ccc5c4CCN3C[C@H]2C[C@@H](OC(=O)c2cc(OC)c(OC)c(OC)c2)[C@@H]1OC`: the Potency with CP237, in the assay on CP238, with CP247, with CP252 and in the assay with CP260 was 11.2 µM (active) in each case.

For `c1cc(CN2CCCCC2)cc(OCCCNc2nc3ccccc3s2)c1`, in the assay on CP262, the Potency entry was “inactive”.

Take `CCC(=O)c1ccc2c(c1)N(CCCN(C)C)c1ccccc1S2`: the Potency result with CP250, in the assay with CP262 and in the assay on CP266 was “inactive” in each case. Besides, the Potency in the assay on CP260 is 11.2 µM (active).

As to `CN(C)CC/C=C1\c2ccccc2COc2ccccc21`, the Potency result in the assay on CP250, in the assay with CP256, with CP262 and in the assay with CP266 was “inactive” throughout. In addition, the Potency in the assay on CP265 is 11.2 µM (active).

For `O=C1CC2(CCCC2)CC(=O)N1CCCCN1CCN(c2ncccn2)CC1`, the Potency result with CP238, with CP247, in the assay on CP250, with CP252, in the assay with CP256 and with CP260 was “inactive” throughout. Moreover, the Potency entry with CP262, with CP265 and in the assay with CP266 was “inactive” in each case.

Consider `Cc1nc2sccn2c(=O)c1CCN1CCC(=C(c2ccc(F)cc2)c2ccc(F)cc2)CC1`, for which the Potency result in the assay with CP256 and in the assay on CP266 was “inactive” throughout.

Turning to `CN(C)CCCN1c2ccccc2Sc2ccc(C(F)(F)F)cc21`, the Potency result in the assay with CP238, in the assay with CP247, in the assay with CP250, in the assay with CP252, with CP256 and in the assay on CP262 was “inactive” throughout. For the same molecule, the Potency result with CP265 and in the assay on CP266 was “inactive” in each case.

(Values after PubChem BioAssay (NCATS).)
